High-throughput results deposited in PubChem by National Center for Advancing Translational Sciences (NCATS).
PTHR1 agonist: PTHR1 (human) receptor agonism | Q03431 | HEK293 GP2 PTHR1 cells, GloSensor cAMP luminescence, 1 h | Potency, µM (highest dose often 115 µM), inactives show at the highest dose activation, most hits filed as activators | 410,000 tested, 0.075% active | AID 743266; also: potency is read from the fitted curve at half-maximal effect; nearly all actives have a fitted effect of over 55% in size
Target sequence (Q03431 whole entry, looked up): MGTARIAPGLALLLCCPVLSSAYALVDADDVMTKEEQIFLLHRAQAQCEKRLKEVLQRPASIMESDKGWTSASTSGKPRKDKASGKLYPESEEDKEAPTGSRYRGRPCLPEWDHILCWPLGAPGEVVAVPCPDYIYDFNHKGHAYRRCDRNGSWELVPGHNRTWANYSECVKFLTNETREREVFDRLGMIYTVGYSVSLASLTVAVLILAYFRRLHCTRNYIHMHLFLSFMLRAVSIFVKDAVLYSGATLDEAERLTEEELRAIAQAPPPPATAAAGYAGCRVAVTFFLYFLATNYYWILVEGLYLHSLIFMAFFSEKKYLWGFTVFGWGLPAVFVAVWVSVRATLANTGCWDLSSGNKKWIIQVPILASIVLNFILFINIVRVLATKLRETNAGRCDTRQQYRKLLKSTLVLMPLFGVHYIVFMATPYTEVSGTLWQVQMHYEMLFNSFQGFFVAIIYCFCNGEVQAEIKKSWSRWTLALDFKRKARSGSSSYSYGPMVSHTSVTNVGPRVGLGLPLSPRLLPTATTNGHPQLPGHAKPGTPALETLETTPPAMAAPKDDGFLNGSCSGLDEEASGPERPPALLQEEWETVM
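HEK-293-derived GP2 cells expressing PTHR1 and a GloSensor cAMP reporter, 3,000/well, plated overnight, given luciferin plus IBMX (each 0.5 mM as added) for 1 h at 37 °C, then compound for 1 h at 37 °C. Luminescence was read after 15 min at room temperature.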
GLP-1R inv ag: inverse agonists of human GLP-1 receptor. P43220. HEK293 GLP-1R CRE-luciferase, luminescence, 24 h; GLP-1R form is constitutively active. Potency, µM (series often up to 38.3 µM), for inactives: top-dose activity change, negative = inhibition, actives largely listed as inhibitors. 410,000 tested, 1.6% active; also: potency is read from the fitted curve at half-maximal effect; % is scaled to controls: 0 for no effect and ±100 for the full control effect; nearly all actives have a fitted effect of over 55% in size
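Inverse agonists were sought by their lowering of basal cAMP reporter luciferase output in HEK293 cells stably carrying constitutively active human GLP-1R, after 24 h compound treatment.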
TRHR enhancer: TRH receptor (human) allosteric enhancement | P34981 | TRHR cells, fluo-8 calcium fluorescence, EC20 TRH enhancement | enhancement, % at 2 µM | 360,000 tested, 0.66% active | AID 493056; in the data active = enhancement above about 30%; also: 0% is about no effect
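TRHR-expressing cells loaded with fluo-8 calcium dye were read kinetically (ex 480/em 530) during compound addition, then stimulated with an EC20 of TRH (10 nM final). Enhancement of the Gq-mediated intracellular calcium response was scored.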
GLP-1R agonist: GLP-1 receptor (human) agonism; HEK293 GLP-1R CRE-luciferase, luminescence, 4-6 h; cells express a hypersensitive GLP-1R form; Potency, µM (titrated, usually from 45.6 µM), for inactives: at the top dose activation, actives largely listed as activators; 380,000 tested, 0.007% active; AID 624172; also: potency is read from the fitted curve at half-maximal effect; % of control where 0% means no effect
GLP1R cytotox: cytotoxicity counter-screen for GLP-1 receptor inverse agonists; HEK293 cAMP-luciferase reporter cells, luminescence, 24 h; Potency, µM (top dose mostly 38.3 µM), without a hit: top-dose activity change, negative = inhibition, usual class: inhibitors; 410,000 tested, 0.13% active; AID 624418;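 also: loss of luciferase light is scored as toxicity; potency is read from the fitted curve at half-maximal effect; % is scaled to controls: 0 for no effect and ±100 for the full control effect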
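Compound-treated cells are incubated 24 hr at 37 deg C under 5% CO2 after a 12 hour attachment period, then luciferase detection reagent is added and luminescence is measured following 12 min at room temperature; lowered signal indicates toxicity.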
TRHR ag: TRH receptor (human) agonism | P34981 | TRHR cells, calcium flux fluo-8, FDSS agonist mode | activation, % at 2 µM | 360,000 tested, 0.18% active | AID 493084; in the data active = activation above about 30%; also: 0% is about no effect
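Fluo-8-loaded TRHR cells; 10 s baseline, compound added, kinetic Ca2+ fluorescence read 1/s, agonist mode.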
* marks the source's active call; other numbers are inactive results; i = inactive; u = inconclusive; x = no result shown; [ ] = dose if it differs, or a comment. Hits are enriched below; roughly 2.4% of the tested compounds scored in any of these assays. Unless noted, calls follow the shape of the dose curve; as a rule, active = well fitted curve in the direction sought with a large enough effect; inconclusive = small, poorly fitted or top-dose-only effect, or another doubt; inactive = no such curve, though single readings can be large; an effect the other way counts as inactive or inconclusive.

SMILES	PTHR1 agonist	GLP-1R inv ag	TRHR enhancer	GLP-1R agonist	GLP1R cytotox	TRHR ag
CCCCN(CCCNC(=O)c1cc(Nc2cccc(SC)c2)nc2ccccc12)Cc1ccccc1	-15.6%	u	3.7	x	1.1%	-0.9
COc1ccc2c(c1)O/C(=C\c1ccccc1C)C2=O	i	-3.2%	-3.6	16.0%	11.8%	0.1
COc1ccccc1C(=O)N/C(=C/c1ccc(Br)cc1)C(=O)N1CCCC1	i	-24.3%	-7.3	22.5%	u	0.5
COc1ccc(-c2csc(NC(=O)c3ccccc3NS(=O)(=O)c3ccc(C)cc3)n2)cc1	-95.9%	4.47µM*	-6.8	-30.4%	5.4%	0.2
O=Cc1cn(CCC(=O)O)nc1-c1cccc(Br)c1	-2.3%	6.3%	-2.0	-4.3%	-2.7%	0.6
Cc1ccc(C)c(C(C)NC(=S)NC2CCCCC2)c1 (configuration not stated)	-8.3%	2.82µM*	-4.8	0.8%	-25.2%	0.9
Cc1nnc(NC(=O)c2ccc3ccccc3c2)o1	-24.2%[57.5 µM]	11.2µM*	-5.7	2.4%	-17.5%	0.0
CCc1cccc(NS(=O)(=O)c2ccc3c(c2)NC(=O)C(C)S3)c1 (configuration not stated)	-27.8%	11.2µM*	2.6	11.0%	1.1%	1.0
O=C(CSc1nnc(-c2ccc(Cl)cc2)n1Cc1ccco1)NCc1ccc2c(c1)OCO2	u	10µM*	-2.8	-2.8%	-14.7%	-0.5
CCNC(=O)Nn1c(C)nnc1C	-8.0%[57.5 µM]	2.1%	-0.8	-9.0%	-2.4%	0.3
CC1CCCN(S(=O)(=O)Cc2ccc(Cl)cc2)C1 (configuration not stated)	i	-31.3%	2.8	-4.5%	-20.1%	-1.6
COc1cc(/C=C/C(=O)Nc2cccnc2)cc(OC)c1OC	i	42.3%	21.1	10.3%	4.1%	0.3
O=C(Nc1ccc(Oc2cccc(C(F)(F)F)c2)nc1)c1ccco1	-9.7%	u	-3.8	7.4%	12.5%	1.8
COc1ccc(C)cc1NC(=O)CN(c1ccccc1F)S(C)(=O)=O	i	1.7%	-1.3	0.9%	9.2%	-0.7
OCC1OC(n2ccc3c2ncn2ncnc32)C(O)C1O (configuration not stated)	-12.5%	7.94µM*	x	-7.1%	-24.4%	x
O=C(CSc1cccc2cccnc12)N1CCCC1	-3.0%	0.501µM*	-5.9	-44.5%	0.708µM*	-0.6
Cc1cccc(CN2CCC(C(=O)Nc3cccc(-c4cscn4)c3)CC2)n1	-36.2%	-26.0%	1.0	6.2%	-20.1%	0.3
CCOc1ccc(N2C(=O)C3C4C=CC(CC4)C3C2=O)c([N+](=O)[O-])c1 (configuration not stated)	i	u	-3.2	-19.2%	-16.3%	-0.4
CCOC(=O)c1scc(-c2ccccc2)c1S(=O)(=O)Nc1ccc(N(C)C)cc1	17.2%	u	52.6*	x	2.5%	-0.6
O=C(CSc1n[nH]c(-c2ccccn2)n1)Nc1ccccc1F	13.1%	11.2µM*	15.5	6.7%	u	0.1
FC(F)(F)COCC(F)(F)F	x	x	x	-4.3%	x	x
CN(C(=O)C(Cl)Cl)c1ccc(OC(=O)c2ccco2)cc1	-25.2%	-3.0%	1.7	-2.9%	-2.9%	-1.3
O=C(Nc1ccc2c(c1)OCO2)c1cc(C2CCCCN2C(=O)c2ccc(Cl)cc2)on1 (configuration not stated)	i	u	x	8.5%	-1.3%	x
COc1cccc(C(=O)Nc2nnc(C(C)C)s2)c1	-31.6%[57.5 µM]	11.2µM*	-0.1	-11.5%	6.7%	0.2
CN(Cc1cc(Cl)cc(Cl)c1)CC(C(=O)c1ccccc1)c1ccccc1 (configuration not stated)	-50.3%	u	x	-8.7%	u	x
CC1CN(C(=O)N2CCC(C(=O)NCCC3=CCCCC3)CC2)c2cc(Cl)ccc2O1 (configuration not stated)	-2.3%	-1.2%	5.2	x	7.4%	-0.1
CCOC(=O)C1CCCN(C(=O)c2cc3cc(Br)ccc3oc2=O)C1 (configuration not stated)	-2.3%	-14.0%	30.7*	-7.4%	2.5%	-2.1
